Test results: PubChem BioAssay AID624117 (National Center for Advancing Translational Sciences (NCATS), 2012)
Records with an inconclusive call do not appear. Entries that show only a call come without a potency. Active and inactive are the calls of the source. The call rests on the fitted dose curve; in most records, active means well fitted curve in the direction sought with a large enough effect; inconclusive means small, poorly fitted or top-dose-only effect, or another doubt; inactive means no such curve, though single readings can be large or run the other way.
Potency means the concentration at half of the fitted maximal effect.

Assay: qHTS Assay for Rab9 Promoter Activators: Hit Validation Using Renilla Luciferase Read-Out
Settings: Huh7 NPC1 promoter Renilla luciferase reporter, 24 h; series mostly up to 76.9 µM
In short: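 Hit validation in Huh7 NPC promoter-luciferase reporter line: compound treatment 24 h at 37 deg C, then luminescence measured after 10 min room-temperature incubation with […] reagent.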
In the case of `Nc1c(N(CCO)C(=O)/C=C/c2ccco2)c(=O)[nH]c(=O)n1Cc1ccccc1`, the Potency is reported as “inactive”.
For `O=C(CSc1nnc(-c2ccccn2)o1)Nc1ccccc1Cl`, the Potency was “inactive”.
With `CCCc1cc(C(=O)Nc2ccccc2SC)no1` the Potency was “inactive”.
For `Nc1ccc(C(=O)Nc2ccccc2N)cc1`, the Potency was 8.23 µM (active).
With `Cc1ccc(C(=O)c2cncc(Br)c2)cc1` the Potency was “inactive”.
In the case of `CC1CC(C)CN(CC(=O)N2CCOCC2)C1` (stereo not drawn), the Potency is reported as “inactive”.
For `CC1CN(C(=O)c2ccncc2)CC(C)O1` (stereo not drawn), the Potency was “inactive”.
With `OCCC1CN(Cc2nc3ccccc3s2)CCN1C1CCCC1` (stereo not drawn) the Potency was “inactive”.
In the case of `O=C(CSc1ncccn1)Nc1cccc2ccccc12`, the Potency is reported as “inactive”.
In the case of `O=C(CCNC(=O)c1ccc(Br)o1)NCc1ccc(Cl)cc1`, the Potency is reported as “inactive”.
For `O=C(NCCc1c[nH]c2ccccc12)C(=O)NCC(c1ccco1)N1CCN(c2ccccc2F)CC1` (stereo not drawn), the Potency was “inactive”.
In the case of `O=C(CN1C(=O)COc2ccc(Cl)cc21)NCC1CCCO1` (stereo not drawn), the Potency is reported as “inactive”.
With `Cc1ccc(C)c(Nc2cc(C)nc3ncnn23)c1` the Potency was “inactive”.
In the case of `CCCCCCC(=O)Nc1ccc(C(=O)N/N=C/c2cccnc2)cc1`, the Potency is reported as “inactive”.
In the case of `COC(=O)c1ccc(NC(=O)c2ccc3nc(C)sc3c2)cc1`, the Potency is reported as “inactive”.
In the case of `CCOC(=O)c1ccc(-c2nnc(-c3ccc(Cl)cc3Cl)o2)cc1`, the Potency is reported as “inactive”.
With `COc1ccccc1C(=O)Nc1nnc(SCC(=O)NC2CCCC2)s1` the Potency was “inactive”.
In the case of `O=C(CCc1cccc(Cl)c1)NC1CCCN(Cc2ccccc2F)C1` (stereo not drawn), the Potency is reported as “inactive”.
With `CC(=O)NC(CCCN1C(=O)c2ccccc2C1=O)c1nnn(C)n1` (stereo not drawn) the Potency was “inactive”.
With `COc1ccccc1N(C(=O)c1snc(C(N)=O)c1N)C(C(=O)NC1CCCCC1)c1cccc(OC)c1OC` (stereo not drawn) the Potency was “inactive”.
For `Cc1nc2sc(C(=O)OC(C)C)c(N)c2c(C)c1C`, the Potency was “inactive”.
With `Cc1ccc2c(c1)sc1nc(=O)n(-c3ccccc3)c(=O)n12` the Potency was “inactive”.
With `NC(=O)COC(=O)c1ccc2noc(-c3ccccc3)c2c1` the Potency was “inactive”.
For `CC(C)(C)C(=O)N/C(N)=N/c1nc2ccccc2o1`, the Potency was “inactive”.
In the case of `Cc1ccc(C(=O)NC2CCN(CC(=O)Nc3c(C)cc(C)cc3C)CC2)cc1`, the Potency is reported as “inactive”.
For `O=C(c1cc2cc([N+](=O)[O-])ccc2oc1=O)n1cccn1`, the Potency was “inactive”.
In the case of `O=C(NCC1CCCO1)C(c1ccc(F)cc1)N(Cc1ccc2c(c1)OCO2)C(=O)c1ccc(CN2CCOCC2)o1` (stereo not drawn), the Potency is reported as “inactive”.
For `CC(C)C1(CCNC(=O)c2cccs2)CCOC(C)(C)C1` (stereo not drawn), the Potency was “inactive”.
For `CC(C)CC(=O)N1CCN(c2ccc(NC(=O)c3ccco3)cc2)CC1`, the Potency was “inactive”.
In the case of `Cc1ccc(NC(=O)NC(=O)c2ccccc2)cc1F`, the Potency is reported as “inactive”.
With `CCc1cc(C(=O)Nc2ccccc2)cs1` the Potency was “inactive”.
In the case of `CCOC(=O)c1csc(COc2ccc(OC)cc2)n1`, the Potency is reported as “inactive”.
For `O=C(C1COc2ccccc2O1)N1CCN(S(=O)(=O)c2ccccc2)CC1` (stereo not drawn), the Potency was “inactive”.
With `CCN(Cc1nc2cc(Cl)ccc2c(=O)[nH]1)C(=O)C1CC(=O)N(c2cccc3ccccc23)C1` (stereo not drawn) the Potency was “inactive”.
With `Cc1ccc(S(=O)(=O)/N=C2\C=C(Nc3cccc(C(=O)O)c3)C(=O)c3ccccc32)cc1` the Potency was “inactive”.
For `CC(=O)c1cccc(NC(=O)N2CCOCC2)c1`, the Potency was “inactive”.
For `O=C(CCCOc1ccc(Cl)cc1)N1CCCCC1`, the Potency was “inactive”.
With `Cc1nc(-c2ccc(S(=O)(=O)Oc3ccc(Cl)cc3Cl)s2)cs1` the Potency was “inactive”.
